Thermal melting temperature data for 56 sequences are collected here from the supplement of paper PMC7726561.

Whole data set: some 1,400 sequences, median “thermal melting temperature (Tm) of peptide-HLA complex” near 60, cut for the lowest 2% near 45. This is one part of a sample in which the lowest values are shown more often than they occur.
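Also: lysates heated 10 min at 37–73 °C, complexes pulled down with pan-HLA I antibody, peptide signal by DIA-MS relative to 37 °C, Tm where half the complex is unfolded.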

The assay addresses HLA-B*07:02. The assay can be described thus: thermal melting temperature (Tm) of peptide-HLA complex; higher = more thermostable pHLA complex. Conditions: C1R-B*07:02.
Sequence RPAAGFVAGL returned a thermal melting temperature of 57 °C.
As for IPRSITVLV, the figure is 62.4 °C; as for FPHLREEIL, 51.6 °C.
MPHVPITTL: the thermal melting temperature stood at 61.3 °C.
With SPRFPAQYL, the thermal melting temperature was found to be 62.6 °C.
As for SPASRSISLL, the thermal melting temperature came out at 57.1 °C.
QPIDNVSRNLL had a thermal melting temperature of 59.3 °C.
LPQLPLAAL registered a thermal melting temperature of 59 °C.
Sequence FDPALLEF registered a thermal melting temperature of 42.6 °C.
As for GVRPFGVSL, the figure is 57.4 °C.
As for LPHAVSSLL, the figure is 62.4 °C; as for LPQYRLISI, 61.3 °C; as for HPAAFPLPV, 57.7 °C.
Sequence APRSVAVSSI returned a thermal melting temperature of 59.4 °C.
As to RPRPGNILLQL, the thermal melting temperature was 55.6 °C.
RPLPGALGV gave a thermal melting temperature of 59 °C.
Turning to LPHEVDKSEL, the thermal melting temperature amounted to 44.8 °C.
SPTLPAARSSL: the thermal melting temperature came to 56.9 °C.
LPTSPGPAL displayed a thermal melting temperature of 40.6 °C.
For VIRELSRAL, the thermal melting temperature amounted to 45.3 °C.
As for RPAANPIQFTL, the figure is 59.8 °C; as for HPISNNNSL, 41.6 °C.
For the sequence YLRDTLLAL, the thermal melting temperature was determined as 53.6 °C.
Turning to YPNERFELL, the thermal melting temperature worked out at 63.1 °C.
Regarding SPVLRNFTF, the thermal melting temperature amounted to 41.7 °C.
For the sequence APKPGGLSL, the thermal melting temperature is 61.7 °C.
For the sequence NPRQPLPASGL, the thermal melting temperature came out at 58.3 °C.
Consider KPFDQTTISL, for which the thermal melting temperature was 61.3 °C.
APFEPLASGIL registered a thermal melting temperature of 60.7 °C.
As to HPREPALGP, the thermal melting temperature stood at 55.3 °C.
Turning to KPHLPSVTYL, the thermal melting temperature amounted to 60.8 °C.
Sequence KMLTFLML yielded a thermal melting temperature of 61.7 °C.
As to QPHLVNIQF, the thermal melting temperature is 41.6 °C.
In the case of VPKPPSIEEF, the thermal melting temperature amounted to 62.3 °C.
MPARWLTHL returned a thermal melting temperature of 55 °C.
As for APGPPGRSML, the figure is 60 °C.
As for TPINKPPVL, the figure is 56 °C; as for LPHSATVTL, 60.7 °C; as for KPHIGLTEL, 60.7 °C.
Consider VPNAGRGLV, for which the thermal melting temperature stood at 58.5 °C.
As for APSDLRTIQTF, the figure is 62.8 °C; as for SPRVQFQSL, 61.7 °C.
With IPKLPAVSF, the thermal melting temperature was 63.1 °C.
In turn, KPNHTLVLL had a thermal melting temperature of 59.2 °C.
In turn, SPLVSRLTL gave a thermal melting temperature of 61.4 °C.
The sequence SPLPSPSAM registered a thermal melting temperature of 63.8 °C.
As for KPYQGNPTF, the figure is 57.5 °C; as for IPFSNPRVL, 61.4 °C; as for YPTISLHAL, 59.8 °C.
For HPREPLPPIQ, the thermal melting temperature came out at 51.3 °C.
Regarding RPISVIGGVSL, the thermal melting temperature was 62.3 °C.
In turn, KVRGISEVL registered a thermal melting temperature of 60.5 °C.
The sequence LPRQPPMSL showed a thermal melting temperature of 66.1 °C.
In turn, LPSKPSSTL had a thermal melting temperature of 58.1 °C.
Consider SPRGAGYLF, for which the thermal melting temperature was found to be 63 °C.
As for MPKVKTIEL, the figure is 56.4 °C.
